In PMC5540273 (PLoS ONE, 2017):

Tests used:
Conditions in all cases: concentration: 1 μM, replicates: in singlicate; n = 1
ULK2 = test system: ULK2
ULK3 = test system: ULK3
VEGFR2 = test system: T1, VEGFR2
T1 construct: gene KDR

VPS34 = test system: T2, VPS34
T2 construct: gene PIK3C3

VRK2 = test system: VRK2
WEE1 = test system: WEE1
WEE2 = test system: WEE2
WNK1 = test system: WNK1
WNK2 = test system: WNK2
WNK3 = test system: WNK3
WNK4 = test system: WNK4
YANK1 = test system: T3, YANK1
T3 construct: gene STK32A

YANK2 = test system: T4, YANK2
T4 construct: gene STK32B

YANK3 = test system: T5, YANK3
T5 construct: gene STK32C

YES = test system: T6, YES
T6 construct: gene YES1

YSK1 = test system: T7, YSK1
T7 construct: gene STK25

YSK4 = test system: T8, YSK4
T8 construct: gene MAP3K19

ZAK = test system: ZAK
ZAP70 = test system: ZAP70
p38-alpha = test system: T9, p38-alpha
T9 construct: gene MAPK14
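Further: KINOMEscan kinase panel screen.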

Structure (SMILES)	%Inh (ULK2)	%Inh (ULK3)	%Inh (VEGFR2)	%Inh (VPS34)	%Inh (VRK2)	%Inh (WEE1)	%Inh (WEE2)	%Inh (WNK1)	%Inh (WNK2)	%Inh (WNK3)	%Inh (WNK4)	%Inh (YANK1)	%Inh (YANK2)	%Inh (YANK3)	%Inh (YES)	%Inh (YSK1)	%Inh (YSK4)	%Inh (ZAK)	%Inh (ZAP70)	%Inh (p38-alpha)
Nc1nc(-c2cccnc2)c(-c2ccnc3ccccc23)s1 [GW684083]	0%	18%	0%	72%	16%	27%	11%	0%	0%	31%	39%	20%	18%	0%	18%	0%	60%	78%	0%	40%
Nc1nc(-c2ccc3c(N)n[nH]c3c2)cc(N2CCC[C@@H](C(=O)Nc3ccccc3)C2)n1.O=C(O)C(F)(F)F.O=C(O)C(F)(F)F [GSK2288359]	3%	13%	18%	0%	0%	8%	0%	11%	6%	14%	0%	4%	0%	0%	0%	5%	9%	3%	0%	0%
CC(=O)Nc1n[nH]c2ncc(-c3ccccc3)cc12 [SB-548492]	35%	30%	18%	7%	0%	0%	20%	0%	0%	0%	30%	0%	0%	0%	0%	0%	31%	31%	0%	4%
COC(=O)c1c(-c2ccccc2)c2cc(Cl)ccc2c(=O)n1Cc1ccc(S(C)(=O)=O)cc1	0%	0%	0%	0%	10%	0%	0%	0%	4%	0%	27%	0%	15%	0%	0%	0%	2%	5%	0%	17%
CCc1nc(-c2cccc(C)c2)c(-c2ccnc(NC(=O)c3ccccc3)c2)s1	9%	14%	0%	14%	0%	0%	10%	0%	59%	0%	18%	13%	41%	15%	19%	2%	23%	0%	0%	
CC(C)N1CCC(n2cnc(-c3ccc(F)cc3)c2-c2ccnc(N)n2)CC1 [SB-223132]	0%	5%	0%	27%	0%	17%	0%	0%	0%	0%	0%	0%	16%	0%	0%	0%	0%	8%	5%	96.8%
COc1ccc(NC(=O)Nc2ccc(C)c(-c3ccc(C(=O)Nc4ccncc4)cc3)c2)cc1 [GSK1398475]	0%	0%	0%	0%	0%	34%	11%	4%	0%	2%	0%	0%	0%	7%	13%	13%	9%	6%	0%	60%
CSc1nn2c(=O)cc(N3CCOCC3)nc2n1Cc1cccc(Cl)c1Cl [GSK2347225]	0%	0%	0%	97.1%	0%	29%	35%	11%	18%	4%	0%	16%	7%	19%	31%	12%	0%	0%	0%	0%
Oc1ccc2ncnc(Nc3ccc(OCc4ccccc4)cc3)c2c1 [GI262866]	0%	4%	0%	0%	0%	0%	0%	0%	0%	0%	14%	0%	0%	15%	0%	0%	7%	18%	0%	0%
O=c1cc(N2CCOCC2)nc2n(Cc3cccc(Cl)c3)ccn12 [GSK2296823]	0%	11%	6%	93.3%	2%	0%	13%	5%	0%	3%	0%	0%	0%	18%	23%	10%	19%	0%	0%	0%
c1ccc(-c2ccc3c(-c4ccnc(Nc5ccc6c(c5)OCCO6)n4)cnn3n2)cc1 [GW818941]	0%	15%	9%	0%	7%	2%	0%	2%	0%	15%	0%	0%	13%	0%	5%	0%	0%	10%	20%	0%
